# Reference: article PMC11062922 (Nature Chemical Biology, 2023)
# Read-outs that look alike come from different tables or passages of the source.
# Columns and labels:
# Design in all cases: species or system human, MV4-11 + K-562 + COLO205 + SK-N-BE2 + OVCAR-8
# CLK4 = details: read-out: apparent Kd; compound concentrations: 100 nM and 1000 nM (sheet 'Samples'), CATDS: 0.40901388179724202; n = 1
# CSNK2A2 = details: read-out: apparent Kd; compound concentrations: 100 nM and 1000 nM (sheet 'Samples'), CATDS: 0.28231341025767498; n = 1
# PDXK = details: read-out: apparent Kd, compound concentrations: 100 nM and 1000 nM (sheet 'Samples'), n = 1
# COX5A = details: read-out: apparent Kd, compound concentrations: 100 nM and 1000 nM (sheet 'Samples'), n = 1
# DDR1 = details: read-out: apparent Kd; compound concentrations: 100 nM and 1000 nM (sheet 'Samples'), CATDS: 0.25244983438360302; n = 1
# DDR2 = details: read-out: apparent Kd; compound concentrations: 100 nM and 1000 nM (sheet 'Samples'), CATDS: 0.115124869581512; n = 1
# FLT3 = details: read-out: apparent Kd; compound concentrations: 100 nM and 1000 nM (sheet 'Samples'), CATDS: 0.12065000979252; n = 1
# NNT = details: read-out: apparent Kd; compound concentrations: 100 nM and 1000 nM (sheet 'Samples'), CATDS: 0.115819369976432; n = 1
# RET = details: read-out: apparent Kd; compound concentrations: 100 nM and 1000 nM (sheet 'Samples'), CATDS: 0.12937404694589899; n = 1
# ZAK = details: read-out: apparent Kd; compound concentrations: 100 nM and 1000 nM (sheet 'Samples'), CATDS: 8.61130704510496E-2; n = 1
# GSK3A = details: read-out: apparent Kd, compound concentrations: 100 nM and 1000 nM (sheet 'Samples'), n = 1
# GSK3B = details: read-out: apparent Kd, compound concentrations: 100 nM and 1000 nM (sheet 'Samples'), n = 1
# GTPBP4 = details: read-out: apparent Kd; compound concentrations: 100 nM and 1000 nM (sheet 'Samples'), CATDS: 4.05365212601312E-2; n = 1
# LATS1 = details: read-out: apparent Kd; compound concentrations: 100 nM and 1000 nM (sheet 'Samples'), CATDS: 6.4509671540351102E-2; n = 1
# PAK4 = details: read-out: apparent Kd; compound concentrations: 100 nM and 1000 nM (sheet 'Samples'), CATDS: 5.9667413912450298E-2; n = 1
# PAK6 = details: read-out: apparent Kd; compound concentrations: 100 nM and 1000 nM (sheet 'Samples'), CATDS: 9.5972545463879802E-2; n = 1
# PKN1 = details: read-out: apparent Kd; compound concentrations: 100 nM and 1000 nM (sheet 'Samples'), CATDS: 5.7657473805166601E-2; n = 1
# PKN2 = details: read-out: apparent Kd; compound concentrations: 100 nM and 1000 nM (sheet 'Samples'), CATDS: 4.3276435854429397E-2; n = 1
# PRKACA = details: read-out: apparent Kd; compound concentrations: 100 nM and 1000 nM (sheet 'Samples'), CATDS: 0.169432353175829; n = 1
# PRKACB = details: read-out: apparent Kd; compound concentrations: 100 nM and 1000 nM (sheet 'Samples'), CATDS: 0.14426679409785001; n = 1
# PRKCD = details: read-out: apparent Kd, compound concentrations: 100 nM and 1000 nM (sheet 'Samples'), n = 1
# PRKCQ = details: read-out: apparent Kd, compound concentrations: 100 nM and 1000 nM (sheet 'Samples'), n = 1
# PRKG1 = details: read-out: apparent Kd; compound concentrations: 100 nM and 1000 nM (sheet 'Samples'), CATDS: 5.6874913121809097E-2; n = 1
# PRKX = details: read-out: apparent Kd; compound concentrations: 100 nM and 1000 nM (sheet 'Samples'), CATDS: 0.106921293671462; n = 1
# ROCK2 = details: read-out: apparent Kd; compound concentrations: 100 nM and 1000 nM (sheet 'Samples'), CATDS: 4.7086778656787398E-2; n = 1
# DCTPP1 = details: read-out: apparent Kd; compound concentrations: 100 nM and 1000 nM (sheet 'Samples'), CATDS: 4.6014352292288702E-2; n = 1
# DJA1 = test system: T1, DJA1; details: read-out: apparent Kd; compound concentrations: 100 nM and 1000 nM (sheet 'Samples'), CATDS: 4.4193252056285201E-2; n = 1
# T1 construct: gene DNAJA1
# ICK = details: read-out: apparent Kd; compound concentrations: 100 nM and 1000 nM (sheet 'Samples'), CATDS: 5.6669342720563003E-2; n = 1
# IRAK4 = details: read-out: apparent Kd; compound concentrations: 100 nM and 1000 nM (sheet 'Samples'), CATDS: 4.1120656288718103E-2; n = 1
# NQO2 = details: read-out: apparent Kd; compound concentrations: 100 nM and 1000 nM (sheet 'Samples'), CATDS: 4.4133222473916003E-2; n = 1
# PKM = details: read-out: apparent Kd; compound concentrations: 100 nM and 1000 nM (sheet 'Samples'), CATDS: 4.24178727539107E-2; n = 1
# PRKCA = details: read-out: apparent Kd; compound concentrations: 100 nM and 1000 nM (sheet 'Samples'), CATDS: 0.16671093509257301; n = 1
# PRKCB = details: read-out: apparent Kd; compound concentrations: 100 nM and 1000 nM (sheet 'Samples'), CATDS: 0.103401892254312; n = 1
# RPS6KA3 = details: read-out: apparent Kd; compound concentrations: 100 nM and 1000 nM (sheet 'Samples'), CATDS: 4.20026996356445E-2; n = 1
# RPS6KA6 = details: read-out: apparent Kd; compound concentrations: 100 nM and 1000 nM (sheet 'Samples'), CATDS: 0.184421750918566; n = 1
# RPS6KB1 = details: read-out: apparent Kd; compound concentrations: 100 nM and 1000 nM (sheet 'Samples'), CATDS: 4.3958496024185799E-2; n = 1
compound,measurement,setting,value
Nc1ncnc2[nH]c(-c3ccccc3)nc12 [AH5015_KCGS],potency estimated from few doses,CLK4,1090 nM
same,potency estimated from few doses,CSNK2A2,2320 nM
same,potency estimated from few doses,PDXK; CATDS: 0.33190254365372501,1610 nM
COC(=O)Nc1nc2cc(Oc3ccc(NC(=O)Nc4cccc(Br)c4)cc3)ccc2[nH]1.Cl [GW694234A],potency estimated from few doses,COX5A; CATDS: 0.15625736744525701,463 nM
same,potency estimated from few doses,DDR1,217 nM
same,potency estimated from few doses,DDR2,865 nM
same,potency estimated from few doses,FLT3,777 nM
same,potency estimated from few doses,NNT,853 nM
same,potency estimated from few doses,PDXK; CATDS: 0.115099137531036,865 nM
same,potency estimated from few doses,RET,668 nM
same,potency estimated from few doses,ZAK,2040 nM
CCn1c(-c2nonc2N)nc2c(C#CC(C)(C)O)nc(OC[C@H](N)c3ccccc3)cc21 [GSK943949A],potency estimated from few doses,COX5A; CATDS: 4.1546789230528999E-2,1670 nM
same,potency estimated from few doses,GSK3A; CATDS: 6.2645628894546598E-2,424 nM
same,potency estimated from few doses,GSK3B; CATDS: 5.5933303342936301E-2,576 nM
same,potency estimated from few doses,GTPBP4,1880 nM
same,potency estimated from few doses,LATS1,394 nM
same,potency estimated from few doses,PAK4,482 nM
same,potency estimated from few doses,PAK6,167 nM
same,potency estimated from few doses,PKN1,529 nM
same,potency estimated from few doses,PKN2,1390 nM
same,potency estimated from few doses,PRKACA,64.8 nM
same,potency estimated from few doses,PRKACB,82.7 nM
same,potency estimated from few doses,PRKCD; CATDS: 4.3301317069520798E-2,1390 nM
same,potency estimated from few doses,PRKCQ; CATDS: 0.16159232019623801,69.5 nM
same,potency estimated from few doses,PRKG1,549 nM
same,potency estimated from few doses,PRKX,137 nM
same,potency estimated from few doses,ROCK2,999 nM
CNCCCn1cc(C2=C(c3cn(C)c4ccccc34)C(=O)NC2=O)c2ccccc21.Cl [RO0318044-001],potency estimated from few doses,COX5A; CATDS: 4.9189359622159999E-2,925 nM
same,potency estimated from few doses,DCTPP1,1150 nM
same,potency estimated from few doses,DJA1,1330 nM
same,potency estimated from few doses,GSK3A; CATDS: 0.122036106459496,114 nM
same,potency estimated from few doses,GSK3B; CATDS: 7.9816759037496299E-2,263 nM
same,potency estimated from few doses,ICK,610 nM
same,potency estimated from few doses,IRAK4,1750 nM
same,potency estimated from few doses,NQO2,1330 nM
same,potency estimated from few doses,PDXK; CATDS: 4.47093082107951E-2,1270 nM
same,potency estimated from few doses,PKM,1550 nM
same,potency estimated from few doses,PRKCA,67.8 nM
same,potency estimated from few doses,PRKCB,154 nM
same,potency estimated from few doses,PRKCD; CATDS: 0.14677324190073199,83 nM
same,potency estimated from few doses,PRKCQ; CATDS: 5.3878720766830299E-2,703 nM
same,potency estimated from few doses,RPS6KA3,1610 nM
same,potency estimated from few doses,RPS6KA6,58.2 nM
same,potency estimated from few doses,RPS6KB1,1350 nM
